Columns and labels:
Test in all cases: DAPPL (digital affinity profiling via proximity ligation, sequencing); 10 mM Tris-HCl pH 7.5, 50 mM NaCl, 1 mM DTT, 4% glycerol, room temperature, 30 min; GST-TFs on glutathione beads, 16-mer random dsDNA library, 0.1% formaldehyde crosslink after washing; high values mean tight binding
Conditions in all cases: protein: recombinant; tags: N-terminal GST; dsDNA, one strand shown
FEV = molecular target: T1, FEV (Homo sapiens, UniProt Q99581 1-238)
T1 sequence: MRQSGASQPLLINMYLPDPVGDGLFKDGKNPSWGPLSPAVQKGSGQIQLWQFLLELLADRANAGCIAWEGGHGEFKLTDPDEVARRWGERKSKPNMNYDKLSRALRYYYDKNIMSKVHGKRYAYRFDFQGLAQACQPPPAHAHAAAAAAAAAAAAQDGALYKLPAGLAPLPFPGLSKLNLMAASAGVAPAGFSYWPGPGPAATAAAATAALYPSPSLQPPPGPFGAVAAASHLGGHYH
Summary of the method: (§1)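 A tag-only sample was pooled with DNA-barcoded human transcription factors that had been expressed in yeast as GST fusions and captured on glutathione beads. The pools were incubated for 30 min at room temperature with 200 nmole of a random double-stranded 16-mer DNA library in Tris/NaCl/DTT/glycerol buffer, then washed, crosslinked with 0.1% formaldehyde, proximity-ligated (BsaI/T4 ligase, 1 h, 37 °C), PCR-amplified and sequenced on an Illumina NextSeq500. Binding signal is each hexamer's read frequency for a factor divided by its frequency for the tag-only sample.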

ETV5 = ETV5 (Homo sapiens, UniProt P41161 1-510)
ETV5, sequence (P41161 whole entry): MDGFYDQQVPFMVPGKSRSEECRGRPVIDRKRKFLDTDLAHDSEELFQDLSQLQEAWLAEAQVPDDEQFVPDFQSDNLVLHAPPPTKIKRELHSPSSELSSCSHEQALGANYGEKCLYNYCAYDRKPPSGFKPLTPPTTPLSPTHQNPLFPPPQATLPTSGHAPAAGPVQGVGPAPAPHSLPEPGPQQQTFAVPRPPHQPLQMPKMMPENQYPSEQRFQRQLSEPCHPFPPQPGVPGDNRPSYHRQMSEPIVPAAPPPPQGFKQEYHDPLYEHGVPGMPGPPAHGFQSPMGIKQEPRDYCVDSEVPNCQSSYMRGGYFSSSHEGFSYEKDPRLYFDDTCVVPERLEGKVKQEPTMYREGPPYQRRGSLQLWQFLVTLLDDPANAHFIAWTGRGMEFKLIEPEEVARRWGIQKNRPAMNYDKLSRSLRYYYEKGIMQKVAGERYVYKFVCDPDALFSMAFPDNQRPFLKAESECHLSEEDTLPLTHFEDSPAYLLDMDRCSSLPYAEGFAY
Summary of the method: as §1

SPIC = molecular target: T2, SPIC (Homo sapiens, UniProt Q8N5J4 1-248)
T2 sequence: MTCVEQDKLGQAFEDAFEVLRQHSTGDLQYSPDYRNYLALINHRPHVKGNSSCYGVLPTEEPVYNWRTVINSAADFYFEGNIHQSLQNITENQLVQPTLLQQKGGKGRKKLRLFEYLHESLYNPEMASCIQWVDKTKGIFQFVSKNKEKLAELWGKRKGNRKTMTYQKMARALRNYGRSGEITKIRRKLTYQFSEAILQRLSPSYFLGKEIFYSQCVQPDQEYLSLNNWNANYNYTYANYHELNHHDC
Summary of the method: as §1

ELF4 = ELF4 (Homo sapiens, UniProt Q99607 1-663)
ELF4, sequence (Q99607 whole entry): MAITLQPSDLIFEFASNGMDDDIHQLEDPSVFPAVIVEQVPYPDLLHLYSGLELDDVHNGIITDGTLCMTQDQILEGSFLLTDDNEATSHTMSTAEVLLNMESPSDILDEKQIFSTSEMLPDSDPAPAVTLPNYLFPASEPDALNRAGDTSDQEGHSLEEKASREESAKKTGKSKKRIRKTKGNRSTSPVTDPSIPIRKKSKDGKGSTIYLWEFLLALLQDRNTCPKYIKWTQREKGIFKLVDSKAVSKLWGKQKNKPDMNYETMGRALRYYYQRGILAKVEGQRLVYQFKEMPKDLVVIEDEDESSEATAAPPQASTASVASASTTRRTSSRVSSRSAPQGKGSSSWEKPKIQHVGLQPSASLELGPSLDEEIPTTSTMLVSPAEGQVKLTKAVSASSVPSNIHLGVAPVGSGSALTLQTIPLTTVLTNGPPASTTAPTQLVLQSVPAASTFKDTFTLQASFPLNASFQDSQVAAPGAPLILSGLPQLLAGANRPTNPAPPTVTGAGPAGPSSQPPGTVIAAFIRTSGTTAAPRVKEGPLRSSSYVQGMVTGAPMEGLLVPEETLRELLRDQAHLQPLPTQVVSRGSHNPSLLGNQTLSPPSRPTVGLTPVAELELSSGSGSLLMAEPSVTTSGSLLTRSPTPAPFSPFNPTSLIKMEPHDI
Summary of the method: as §1

ELK4 = molecular target: T3, ELK4 (Homo sapiens, UniProt P28324-2 1-405)
T3 sequence: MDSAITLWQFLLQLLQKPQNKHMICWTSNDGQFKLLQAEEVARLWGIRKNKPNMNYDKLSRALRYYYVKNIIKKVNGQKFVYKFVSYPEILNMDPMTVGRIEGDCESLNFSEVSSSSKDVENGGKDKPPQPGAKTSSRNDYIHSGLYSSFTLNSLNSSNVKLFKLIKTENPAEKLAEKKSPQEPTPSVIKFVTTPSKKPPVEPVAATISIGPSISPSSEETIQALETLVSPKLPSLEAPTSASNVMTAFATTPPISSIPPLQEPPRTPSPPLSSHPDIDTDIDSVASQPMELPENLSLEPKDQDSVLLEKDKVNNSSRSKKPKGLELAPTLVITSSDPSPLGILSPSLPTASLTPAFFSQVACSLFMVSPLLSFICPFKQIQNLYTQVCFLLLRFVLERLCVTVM
Summary of the method: as §1

ETV2 = molecular target: T4, ETV2 (Homo sapiens, UniProt O00321 1-342)
T4 sequence: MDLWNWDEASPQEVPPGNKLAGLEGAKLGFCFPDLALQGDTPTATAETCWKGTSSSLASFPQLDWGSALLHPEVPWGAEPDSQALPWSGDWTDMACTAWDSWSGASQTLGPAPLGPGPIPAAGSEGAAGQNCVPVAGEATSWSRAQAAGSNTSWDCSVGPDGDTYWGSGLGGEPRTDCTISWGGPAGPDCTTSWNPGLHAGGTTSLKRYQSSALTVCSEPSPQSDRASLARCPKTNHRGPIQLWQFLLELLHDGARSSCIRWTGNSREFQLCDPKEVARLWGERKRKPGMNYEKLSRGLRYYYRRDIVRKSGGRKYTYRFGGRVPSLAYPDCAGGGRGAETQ
Summary of the method: as §1

ELF3 = molecular target: T5, ELF3 (Homo sapiens, UniProt P78545 1-371)
T5 sequence: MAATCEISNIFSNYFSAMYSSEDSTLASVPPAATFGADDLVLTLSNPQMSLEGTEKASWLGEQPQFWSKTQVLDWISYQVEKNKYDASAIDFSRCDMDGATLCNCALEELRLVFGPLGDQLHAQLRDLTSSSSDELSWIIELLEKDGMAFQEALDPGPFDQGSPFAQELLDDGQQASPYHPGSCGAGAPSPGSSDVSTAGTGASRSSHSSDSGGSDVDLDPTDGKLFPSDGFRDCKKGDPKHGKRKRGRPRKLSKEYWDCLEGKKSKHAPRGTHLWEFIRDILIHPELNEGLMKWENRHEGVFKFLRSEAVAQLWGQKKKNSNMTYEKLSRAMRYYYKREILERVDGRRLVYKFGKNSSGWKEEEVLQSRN
Summary of the method: as §1

ETV1 = ETV1 (Homo sapiens, UniProt P50549 1-477)
ETV1, sequence (P50549 whole entry): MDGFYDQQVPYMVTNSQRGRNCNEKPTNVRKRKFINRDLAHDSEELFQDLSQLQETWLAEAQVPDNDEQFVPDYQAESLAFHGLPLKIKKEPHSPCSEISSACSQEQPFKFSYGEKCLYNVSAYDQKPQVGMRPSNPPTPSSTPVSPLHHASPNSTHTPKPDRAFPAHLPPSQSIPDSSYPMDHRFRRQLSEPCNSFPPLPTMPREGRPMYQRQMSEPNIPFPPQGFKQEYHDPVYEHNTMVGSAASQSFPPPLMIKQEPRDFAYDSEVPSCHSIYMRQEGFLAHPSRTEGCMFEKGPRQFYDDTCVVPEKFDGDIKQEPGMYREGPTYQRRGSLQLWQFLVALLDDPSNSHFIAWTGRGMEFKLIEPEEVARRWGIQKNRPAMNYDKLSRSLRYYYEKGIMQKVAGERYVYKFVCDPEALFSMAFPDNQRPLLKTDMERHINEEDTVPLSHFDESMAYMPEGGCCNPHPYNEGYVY
Summary of the method: as §1

ERF = molecular target: T6, ERF (Homo sapiens, UniProt P50548 1-548)
T6 sequence: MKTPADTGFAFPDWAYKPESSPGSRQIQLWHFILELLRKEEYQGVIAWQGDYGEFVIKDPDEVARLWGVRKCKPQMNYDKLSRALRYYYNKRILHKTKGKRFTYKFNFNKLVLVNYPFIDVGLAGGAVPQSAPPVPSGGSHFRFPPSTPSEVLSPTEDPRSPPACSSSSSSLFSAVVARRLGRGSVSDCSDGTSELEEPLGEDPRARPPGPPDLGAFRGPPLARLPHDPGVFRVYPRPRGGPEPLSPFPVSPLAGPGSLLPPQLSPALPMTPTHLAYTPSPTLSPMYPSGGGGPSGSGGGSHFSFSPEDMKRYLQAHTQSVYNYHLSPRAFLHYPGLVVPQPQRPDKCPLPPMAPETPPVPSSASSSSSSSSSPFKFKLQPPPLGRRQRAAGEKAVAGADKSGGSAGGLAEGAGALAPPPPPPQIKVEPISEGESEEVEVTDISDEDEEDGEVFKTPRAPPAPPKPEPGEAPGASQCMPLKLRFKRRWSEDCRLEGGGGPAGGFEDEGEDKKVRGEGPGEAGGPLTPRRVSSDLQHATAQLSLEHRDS
Summary of the method: as §1

ETV3L = molecular target: T7, ETV3L (Homo sapiens, UniProt Q6ZN32 1-361)
T7 sequence: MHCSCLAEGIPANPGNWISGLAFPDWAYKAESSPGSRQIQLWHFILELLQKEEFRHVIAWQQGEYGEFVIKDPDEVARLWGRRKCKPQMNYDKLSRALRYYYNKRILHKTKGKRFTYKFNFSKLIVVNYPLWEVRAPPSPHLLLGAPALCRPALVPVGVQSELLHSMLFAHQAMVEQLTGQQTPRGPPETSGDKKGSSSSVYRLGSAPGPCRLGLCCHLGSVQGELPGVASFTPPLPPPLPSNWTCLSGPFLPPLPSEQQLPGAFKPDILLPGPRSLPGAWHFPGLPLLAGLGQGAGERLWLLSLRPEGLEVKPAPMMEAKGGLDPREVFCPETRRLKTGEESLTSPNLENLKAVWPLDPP
Summary of the method: as §1

ETS2 = molecular target: T8, ETS2 (Homo sapiens, UniProt P15036 1-469)
T8 sequence: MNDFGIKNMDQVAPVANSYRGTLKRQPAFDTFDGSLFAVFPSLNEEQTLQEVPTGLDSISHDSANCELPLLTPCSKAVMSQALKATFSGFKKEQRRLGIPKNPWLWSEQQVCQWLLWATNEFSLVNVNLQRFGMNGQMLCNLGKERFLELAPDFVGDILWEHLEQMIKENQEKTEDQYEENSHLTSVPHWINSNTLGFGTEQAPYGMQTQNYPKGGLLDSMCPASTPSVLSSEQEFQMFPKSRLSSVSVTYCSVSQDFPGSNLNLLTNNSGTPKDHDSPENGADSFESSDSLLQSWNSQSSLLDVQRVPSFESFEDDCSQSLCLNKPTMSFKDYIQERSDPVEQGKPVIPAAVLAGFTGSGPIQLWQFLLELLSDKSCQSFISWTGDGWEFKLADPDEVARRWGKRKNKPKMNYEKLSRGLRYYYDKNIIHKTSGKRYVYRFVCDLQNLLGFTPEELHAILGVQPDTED
Summary of the method: as §1

SPDEF = molecular target: T9, SPDEF (Homo sapiens, UniProt O95238 1-335)
T9 sequence: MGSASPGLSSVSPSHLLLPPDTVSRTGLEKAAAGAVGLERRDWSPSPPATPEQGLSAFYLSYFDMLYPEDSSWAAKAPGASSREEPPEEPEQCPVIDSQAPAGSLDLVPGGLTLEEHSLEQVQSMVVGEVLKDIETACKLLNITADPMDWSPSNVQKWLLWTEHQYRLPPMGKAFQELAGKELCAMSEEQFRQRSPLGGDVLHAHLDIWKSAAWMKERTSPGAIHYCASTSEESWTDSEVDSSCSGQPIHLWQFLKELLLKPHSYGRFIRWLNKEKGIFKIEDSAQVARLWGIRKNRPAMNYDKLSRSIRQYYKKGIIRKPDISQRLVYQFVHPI
Summary of the method: as §1

ETV7 = molecular target: T10, ETV7 (Homo sapiens, UniProt Q9Y603 1-341)
T10 sequence: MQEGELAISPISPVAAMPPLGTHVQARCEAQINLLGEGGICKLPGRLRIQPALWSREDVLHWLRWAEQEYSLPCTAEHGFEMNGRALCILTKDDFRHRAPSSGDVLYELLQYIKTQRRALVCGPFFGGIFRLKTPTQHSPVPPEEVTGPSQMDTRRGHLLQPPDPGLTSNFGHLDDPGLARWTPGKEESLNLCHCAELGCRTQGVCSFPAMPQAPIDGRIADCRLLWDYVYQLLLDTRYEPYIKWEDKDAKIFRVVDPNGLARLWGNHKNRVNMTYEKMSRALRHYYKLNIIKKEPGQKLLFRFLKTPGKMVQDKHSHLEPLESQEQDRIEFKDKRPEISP
Summary of the method: as §1

ELF5 = molecular target: T11, ELF5 (Homo sapiens, UniProt Q9UKW6-2 1-255)
T11 sequence: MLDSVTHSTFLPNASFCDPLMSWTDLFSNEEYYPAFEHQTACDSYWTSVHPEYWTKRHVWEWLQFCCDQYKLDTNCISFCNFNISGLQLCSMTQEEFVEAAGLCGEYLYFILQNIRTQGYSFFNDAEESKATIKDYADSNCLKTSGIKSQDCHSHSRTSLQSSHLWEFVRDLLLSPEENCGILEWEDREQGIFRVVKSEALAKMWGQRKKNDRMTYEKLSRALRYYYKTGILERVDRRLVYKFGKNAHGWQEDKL
Summary of the method: as §1

ETV3 = molecular target: T12, ETV3 (Homo sapiens, UniProt P41162-2 1-143)
T12 sequence: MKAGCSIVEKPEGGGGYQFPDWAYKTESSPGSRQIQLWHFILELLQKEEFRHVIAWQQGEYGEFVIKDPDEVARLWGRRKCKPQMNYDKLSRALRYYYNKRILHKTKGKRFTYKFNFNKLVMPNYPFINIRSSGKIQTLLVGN
Summary of the method: as §1

ETV6 = ETV6 (Homo sapiens, UniProt P41212 1-452)
ETV6, sequence (P41212 whole entry): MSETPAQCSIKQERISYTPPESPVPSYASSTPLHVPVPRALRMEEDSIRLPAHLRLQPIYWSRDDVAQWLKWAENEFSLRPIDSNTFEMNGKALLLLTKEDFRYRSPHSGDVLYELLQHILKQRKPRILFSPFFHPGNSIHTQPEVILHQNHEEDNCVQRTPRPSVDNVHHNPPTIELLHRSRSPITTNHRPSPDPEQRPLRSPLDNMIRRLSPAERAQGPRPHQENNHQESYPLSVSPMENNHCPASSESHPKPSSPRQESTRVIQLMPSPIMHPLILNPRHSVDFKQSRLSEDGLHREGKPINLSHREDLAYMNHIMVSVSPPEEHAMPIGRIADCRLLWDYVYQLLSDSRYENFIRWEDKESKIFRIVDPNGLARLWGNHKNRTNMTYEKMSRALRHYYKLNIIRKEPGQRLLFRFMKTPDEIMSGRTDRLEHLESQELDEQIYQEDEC
Summary of the method: as §1

CACGCC
binding signal (FEV): 1.19 fold enrichment (6-mer frequency, TF over GST control)
binding signal (ETV5): 1.17 fold enrichment (6-mer frequency, TF over GST control)
binding signal (SPIC): 1.01 fold enrichment (6-mer frequency, TF over GST control)
binding signal (ELF4): 1.25 fold enrichment (6-mer frequency, TF over GST control)
binding signal (ELK4): 1.24 fold enrichment (6-mer frequency, TF over GST control)
binding signal (ETV2): 1.22 fold enrichment (6-mer frequency, TF over GST control)
binding signal (ELF3): 1.27 fold enrichment (6-mer frequency, TF over GST control)
binding signal (ETV1): 1.19 fold enrichment (6-mer frequency, TF over GST control)
binding signal (ERF): 1.21 fold enrichment (6-mer frequency, TF over GST control)
binding signal (ETV3L): 1.2 fold enrichment (6-mer frequency, TF over GST control)
binding signal (ETS2): 1.09 fold enrichment (6-mer frequency, TF over GST control)
binding signal (SPDEF): 1.05 fold enrichment (6-mer frequency, TF over GST control)
binding signal (ETV7): 1.12 fold enrichment (6-mer frequency, TF over GST control)
binding signal (ELF5): 1.1 fold enrichment (6-mer frequency, TF over GST control)
binding signal (ETV3): 1.2 fold enrichment (6-mer frequency, TF over GST control)
binding signal (ETV6): 1.17 fold enrichment (6-mer frequency, TF over GST control)

ACAAAC
binding signal (FEV): 1.15 fold enrichment (6-mer frequency, TF over GST control)
binding signal (ETV5): 1.08 fold enrichment (6-mer frequency, TF over GST control)
binding signal (SPIC): 1.11 fold enrichment (6-mer frequency, TF over GST control)
binding signal (ELF4): 1.12 fold enrichment (6-mer frequency, TF over GST control)
binding signal (ELK4): 1.08 fold enrichment (6-mer frequency, TF over GST control)
binding signal (ETV2): 1.24 fold enrichment (6-mer frequency, TF over GST control)
binding signal (ELF3): 1.12 fold enrichment (6-mer frequency, TF over GST control)
binding signal (ETV1): 1.12 fold enrichment (6-mer frequency, TF over GST control)
binding signal (ERF): 1.11 fold enrichment (6-mer frequency, TF over GST control)
binding signal (ETV3L): 1.08 fold enrichment (6-mer frequency, TF over GST control)
binding signal (ETS2): 1.22 fold enrichment (6-mer frequency, TF over GST control)
binding signal (SPDEF): 1.15 fold enrichment (6-mer frequency, TF over GST control)
binding signal (ETV7): 1.11 fold enrichment (6-mer frequency, TF over GST control)
binding signal (ELF5): 1.12 fold enrichment (6-mer frequency, TF over GST control)
binding signal (ETV3): 1.09 fold enrichment (6-mer frequency, TF over GST control)
binding signal (ETV6): 1.15 fold enrichment (6-mer frequency, TF over GST control)

Reference: PMC7862700, “An all-to-all approach to the identification of sequence-specific readers for epigenetic DNA modifications on cytosine”
